About 83,000 compounds went through this panel and 20% of them were active in at least one assay; those are over-represented in the sample as a whole.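 Assay: single dose, 48 h. Readout: percent growth (0 = no net growth; negative = cell death). Active: <10.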 Active and inactive are the calls of the source.
Tests used:
Experiment in all cases: NCI-60 one-dose screen, 48 h (100 = growth as untreated, 0 = no growth, -100 = all killed)
SR leukemia = details: 10 µM unless noted
RPMI-8226 leukemia = details: 10 µM unless noted
OVCAR-8 ovarian = details: 10 µM unless noted
OVCAR-5 ovarian = details: 10 µM unless noted
OVCAR-4 ovarian = details: 10 µM unless noted
SK-OV-3 ovarian = details: 10 µM unless noted
IGROV1 ovarian = details: 10 µM unless noted
OVCAR-3 ovarian = details: 10 µM unless noted
NCI/ADR-RES ovarian = details: 10 µM unless noted
T-47D breast = details: 10 µM unless noted
BT-549 breast = details: 10 µM unless noted
MDA-MB-435 melanoma = details: 10 µM unless noted
SW-620 colon = details: 10 µM unless noted
MCF7 breast = details: 10 µM unless noted
HCT-116 colon = details: 10 µM unless noted
HCC-2998 colon = details: 10 µM
KM12 colon = details: 10 µM unless noted

Measured: growth

CNC(=O)CN1CCC(Oc2cc3c(Nc4cccc(Cl)c4F)ncnc3cc2OC)CC1
inactive: SR leukemia 63.8% | RPMI-8226 leukemia 70.9% | OVCAR-8 ovarian 45.6% | OVCAR-5 ovarian 25.3% | OVCAR-4 ovarian 70.5% | OVCAR-3 ovarian 46.3% | NCI/ADR-RES ovarian 56.6% | BT-549 breast 93.5% | MDA-MB-435 melanoma 98.2% | SW-620 colon 71.5% | MCF7 breast 51.1% | HCT-116 colon 54.7% | HCC-2998 colon 83.2% | KM12 colon 81.4%
active: SK-OV-3 ovarian -22.4% | IGROV1 ovarian -25.2% | T-47D breast -11.2%

COc1cc2nccc(Oc3ccc(NC(=O)Nc4cc(C)on4)c(Cl)c3)c2cc1OC
active: SR leukemia 4.19% | SK-OV-3 ovarian -17.3% | IGROV1 ovarian 0.0648% | T-47D breast -1.14% | HCT-116 colon -4.79%
inactive: RPMI-8226 leukemia 21% | OVCAR-8 ovarian 15.3% | OVCAR-5 ovarian 20.2% | OVCAR-4 ovarian 31.1% | OVCAR-3 ovarian 35.1% | NCI/ADR-RES ovarian 10.2% | BT-549 breast 19.6% | MDA-MB-435 melanoma 14.8% | SW-620 colon 10.7% | MCF7 breast 22.8% | HCC-2998 colon 56.6% | KM12 colon 11.4%

Cc1ccc(NC(=O)c2ccc(CN3CC[C@H](N(C)C)C3)c(C(F)(F)F)c2)cc1Nc1nccc(-c2cncnc2)n1
inactive: OVCAR-5 ovarian 15.3% | SK-OV-3 ovarian 38.6% | NCI/ADR-RES ovarian 24.9% | BT-549 breast 35.9% | KM12 colon 10.4%
active: SR leukemia -7.54% | RPMI-8226 leukemia -9.27% | OVCAR-8 ovarian 3.4% | OVCAR-4 ovarian -4.76% | IGROV1 ovarian 0.261% | OVCAR-3 ovarian -6.36% | T-47D breast -58.9% | MDA-MB-435 melanoma -18.3% | SW-620 colon 8.15% | MCF7 breast 7.04% | HCT-116 colon -17.4% | HCC-2998 colon -22.7%

O=C(Nc1nc2cccc(-c3ccc(CN4CCS(=O)(=O)CC4)cc3)n2n1)C1CC1
inactive: SR leukemia 45.4% | RPMI-8226 leukemia 62.5% | OVCAR-8 ovarian 58.1% | OVCAR-5 ovarian 75.3% | OVCAR-4 ovarian 78.4% | SK-OV-3 ovarian 58.4% | IGROV1 ovarian 65% | OVCAR-3 ovarian 57.5% | NCI/ADR-RES ovarian 90.3% | T-47D breast 80.4% | BT-549 breast 53.6% | MDA-MB-435 melanoma 91.3% | SW-620 colon 30.1% | MCF7 breast 16.7% | HCT-116 colon 44.3% | HCC-2998 colon 79.2% | KM12 colon 31.7%

O=C(NC1CCNCC1)c1[nH]ncc1NC(=O)c1c(Cl)cccc1Cl
inactive: IGROV1 ovarian 10.2% | NCI/ADR-RES ovarian 85%
active: SR leukemia 2.12% | RPMI-8226 leukemia 1.32% | OVCAR-8 ovarian 9% | OVCAR-5 ovarian 9.52% | OVCAR-4 ovarian 8.44% | SK-OV-3 ovarian 7.3% | OVCAR-3 ovarian 4.35% | T-47D breast -3.82% | BT-549 breast 7.37% | MDA-MB-435 melanoma -43.3% | SW-620 colon 6.16% | MCF7 breast 3.78% | HCT-116 colon 4.77% | HCC-2998 colon -2.4% | KM12 colon 8.2%

CCNC(=O)C#Cc1ccc2c(C(=Nc3ccc(CN(C)C)cc3)c3ccccc3)c(O)[nH]c2c1
inactive: RPMI-8226 leukemia 30% | OVCAR-8 ovarian 48.3% | OVCAR-4 ovarian 51.9% | SK-OV-3 ovarian 10.8% | OVCAR-3 ovarian 51% | NCI/ADR-RES ovarian 54.3% | T-47D breast 62.3% | BT-549 breast 52.8% | MDA-MB-435 melanoma 14.7% | MCF7 breast 33.1%
active: SR leukemia -13.6% | OVCAR-5 ovarian 5.7% | IGROV1 ovarian 5.41% | SW-620 colon 0.412% | HCT-116 colon -16.2% | HCC-2998 colon -17.3% | KM12 colon 6.13%

CC(C)Nc1cc(-c2c[nH]c(C(=O)N[C@H](CO)c3cccc(Cl)c3)c2)c(Cl)cn1
active: HCC-2998 colon -10.9%
inactive: SR leukemia 23.9% | RPMI-8226 leukemia 21.8% | OVCAR-8 ovarian 35% | OVCAR-5 ovarian 19.5% | OVCAR-4 ovarian 42.2% | SK-OV-3 ovarian 23.3% | IGROV1 ovarian 18.4% | OVCAR-3 ovarian 75.9% | NCI/ADR-RES ovarian 47.9% | T-47D breast 34.7% | BT-549 breast 57.3% | MDA-MB-435 melanoma 21.7% | SW-620 colon 20.6% | MCF7 breast 27.9% | HCT-116 colon 15.7% | KM12 colon 18.7%

Cc1cc(Nc2nc(N[C@@H](C)c3ncc(F)cn3)ncc2Cl)n[nH]1
active: SR leukemia 7%
inactive: RPMI-8226 leukemia 89.9% | OVCAR-8 ovarian 88.1% | OVCAR-5 ovarian 59.8% | OVCAR-4 ovarian 91.6% | SK-OV-3 ovarian 75.3% | IGROV1 ovarian 45% | OVCAR-3 ovarian 93.3% | NCI/ADR-RES ovarian 87.5% | T-47D breast 86.5% | BT-549 breast 65.3% | MDA-MB-435 melanoma 77.2% | SW-620 colon 58% | MCF7 breast 63.1% | HCT-116 colon 62.4% | HCC-2998 colon 61.4% | KM12 colon 14.7%

COc1cc2c(Nc3ccc(Br)cc3F)ncnc2cc1OCC1CCN(C)CC1
inactive: RPMI-8226 leukemia 26.8% | OVCAR-8 ovarian 27.6% | OVCAR-5 ovarian 34.8% | OVCAR-4 ovarian 36.4% | OVCAR-3 ovarian 42.4% | NCI/ADR-RES ovarian 30.3% | BT-549 breast 42.9% | SW-620 colon 31.8% | MCF7 breast 31.3% | HCT-116 colon 24.3% | HCC-2998 colon 19.3% | KM12 colon 38.1%
active: SR leukemia -6.08% | SK-OV-3 ovarian -5.59% | IGROV1 ovarian -21.9% | T-47D breast -22.9% | MDA-MB-435 melanoma -42.8%

CN1CC[C@@H](c2c(O)cc(O)c3c(=O)cc(-c4ccccc4Cl)oc23)[C@@H]1CO
active: SR leukemia 1.89% | RPMI-8226 leukemia 3.13% | OVCAR-8 ovarian 6.68% | OVCAR-5 ovarian 7.25% | OVCAR-4 ovarian -2.68% | SK-OV-3 ovarian 5.82% | IGROV1 ovarian 6.42% | NCI/ADR-RES ovarian -3.1% | T-47D breast -8.71% | BT-549 breast -4.92% | MDA-MB-435 melanoma -67.9% | SW-620 colon 4.02% | MCF7 breast 4.7% | HCT-116 colon 3.53% | HCC-2998 colon -25.8% | KM12 colon 3.84%
inactive: OVCAR-3 ovarian 14%

CN1CCN(c2ccc(C(=O)Nc3n[nH]c4ccc(Cc5cc(F)cc(F)c5)cc34)c(NC3CCOCC3)c2)CC1
active: SR leukemia -28.6% | RPMI-8226 leukemia -29.6% | OVCAR-5 ovarian 1.41% | OVCAR-4 ovarian -6.27% | IGROV1 ovarian -46.1% | T-47D breast -65.6% | MDA-MB-435 melanoma -86.5% | SW-620 colon -79.2% | MCF7 breast -72% | HCT-116 colon -95.5% | HCC-2998 colon -81.3% | KM12 colon -72.5%
inactive: OVCAR-8 ovarian 22.6% | SK-OV-3 ovarian 20.1% | OVCAR-3 ovarian 32.8% | NCI/ADR-RES ovarian 10.8% | BT-549 breast 10.6%

Cc1nc(NC(=O)N2CCC[C@H]2C(N)=O)sc1-c1ccnc(C(C)(C)C(F)(F)F)c1
inactive: SR leukemia 26.2% | RPMI-8226 leukemia 48.7% | OVCAR-8 ovarian 48.5% | OVCAR-5 ovarian 36.5% | OVCAR-4 ovarian 72% | OVCAR-3 ovarian 39.1% | NCI/ADR-RES ovarian 60.8% | BT-549 breast 50.2% | MDA-MB-435 melanoma 49.3% | SW-620 colon 41.7% | MCF7 breast 13.9% | HCT-116 colon 26.4% | HCC-2998 colon 48.6% | KM12 colon 57.6%
active: SK-OV-3 ovarian -25.6% | IGROV1 ovarian -23.5% | T-47D breast -34.7%

COc1cccc2cc(-c3nc(C4CCC(C(=O)O)CC4)n4ncnc(N)c34)[nH]c12 (stereo not given)
inactive: OVCAR-5 ovarian 25.6% | OVCAR-3 ovarian 12.3% | HCT-116 colon 26.3% | HCC-2998 colon 23.1% | KM12 colon 18.4%
active: SR leukemia 7.63% | RPMI-8226 leukemia 7.52% | OVCAR-8 ovarian 1.18% | OVCAR-4 ovarian -23.4% | SK-OV-3 ovarian -26% | IGROV1 ovarian -12.9% | NCI/ADR-RES ovarian 2.94% | T-47D breast -30.2% | BT-549 breast -11.5% | MDA-MB-435 melanoma -8.42% | MCF7 breast 6.71%

O=C(Nc1cnn2ccc(N3CCC[C@@H]3c3cc(F)ccc3F)nc12)N1CC[C@H](O)C1
inactive: SR leukemia 72.1% | RPMI-8226 leukemia 91.1% | OVCAR-8 ovarian 80.4% | OVCAR-5 ovarian 114% | OVCAR-4 ovarian 117% | SK-OV-3 ovarian 79.6% | IGROV1 ovarian 105% | OVCAR-3 ovarian 99.9% | NCI/ADR-RES ovarian 97% | T-47D breast 78.3% | BT-549 breast 90.5% | MDA-MB-435 melanoma 93% | SW-620 colon 106% | MCF7 breast 99.7% | HCT-116 colon 83.1% | KM12 colon 26.7%

COc1cc2c(cc1OCCCN1Cc3ccc(OCCCCC(=O)N4CCC(CCN5CCCC5)CC4)cc3C1)N=C(N)C21CCCC1
active: SR leukemia 1.87%
inactive: RPMI-8226 leukemia 62.6% | OVCAR-8 ovarian 97.9% | OVCAR-5 ovarian 102% | OVCAR-4 ovarian 77% | SK-OV-3 ovarian 71.7% | IGROV1 ovarian 83% | OVCAR-3 ovarian 99.2% | NCI/ADR-RES ovarian 107% | T-47D breast 56.2% | BT-549 breast 63.4% | MDA-MB-435 melanoma 81.5% | MCF7 breast 58.5% | HCT-116 colon 68.1% | HCC-2998 colon 101% | KM12 colon 78.5%

O=c1[nH]c([C@@H]2CCCN2)nc2c1oc1ccc(Cl)cc12
inactive: SR leukemia 34.1% | RPMI-8226 leukemia 86.6% | OVCAR-8 ovarian 72.9% | OVCAR-5 ovarian 49.8% | OVCAR-4 ovarian 84.5% | SK-OV-3 ovarian 24% | IGROV1 ovarian 81.3% | OVCAR-3 ovarian 65% | NCI/ADR-RES ovarian 82.9% | T-47D breast 56.4% | BT-549 breast 58.5% | MDA-MB-435 melanoma 73.3% | SW-620 colon 22.7% | MCF7 breast 49.2% | HCT-116 colon 33.6% | KM12 colon 31.6%

C=CC(=O)Nc1cc2c(Nc3ccc(F)c(Cl)c3)ncnc2cc1OCCCN1CCOCC1
inactive: OVCAR-5 ovarian 35.6% | OVCAR-3 ovarian 14.7% | NCI/ADR-RES ovarian 13.8% | MDA-MB-435 melanoma 23.6% | MCF7 breast 13.7% | KM12 colon 19.1%
active: SR leukemia -8.22% | RPMI-8226 leukemia -9.72% | OVCAR-8 ovarian -17.6% | OVCAR-4 ovarian 8.1% | SK-OV-3 ovarian -16.3% | IGROV1 ovarian -67.5% | T-47D breast -0.739% | BT-549 breast -10.8% | SW-620 colon -53.5% | HCT-116 colon -70.8%

CC[C@@H]1C(=O)N(C)c2cnc(Nc3ccc(C(=O)NC4CCN(C)CC4)cc3OC)nc2N1C1CCCC1
active: SR leukemia -20.7% | RPMI-8226 leukemia -40.6% | SK-OV-3 ovarian -64.3% | IGROV1 ovarian -0.189% | T-47D breast -7.47% | MDA-MB-435 melanoma 2.22% | MCF7 breast 7.63% | HCT-116 colon 0.114% | HCC-2998 colon -28.6%
inactive: OVCAR-8 ovarian 21.4% | OVCAR-5 ovarian 17.3% | OVCAR-4 ovarian 35.3% | OVCAR-3 ovarian 13.1% | NCI/ADR-RES ovarian 24% | BT-549 breast 17.5% | KM12 colon 12.9%

From PubChem BioAssay (NCI)
